Bioassay records (PubChem BioAssay)
Shown are actives, neighbours in structure and some others; about 4.7% of the full set was active somewhere.
ATXN viability: viability counter-screen for ATXN expression inhibitors. S2 cells (HEK-293 line with an ATXN2-luciferase reporter) viability, CellTiter-Fluor protease fluorescence, 24 h. Potency, µM (titrated, usually from 56.7 µM), most hits filed as cytotoxic. 0.49% of 400,000 active; further: potency means the concentration at half of the fitted maximal effect; nearly all actives have a fitted effect of over 40% in size
ATXN2 expr inh: ATXN2 expression inhibition; HEK-293 ATXN2-luciferase reporter, luminescence, 24 h; Potency, µM (doses to about 57 µM), inactives show top-dose activity change, negative = inhibition, hits mostly inhibitors; 0.72% of 360,000 active; further: potency means the concentration at half of the fitted maximal effect; on the % scale 0 is the no-effect control and ±100 the full control effect; nearly all actives have a fitted effect of over 55% in size
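qHTS (up to 57 uM final) was run with 24 h compound exposure of reporter cells at 37 °C. Each well was multiplexed: SteadyGlo luminescence measured ATXN2-luciferase expression after a fluorogenic Gly-Phe-AFC viability readout (25 uM final).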
DRD3 agonist: activates the human D3 dopamine receptor. 0.58% of 410,000 active. P35462. D3R DiscoveRx beta-arrestin cells, luminescence, 90 min. max activation, %. AID 652048; in the data active means max activation above about 30%; further: 0% is about no effect
Target sequence (P35462 whole entry, looked up): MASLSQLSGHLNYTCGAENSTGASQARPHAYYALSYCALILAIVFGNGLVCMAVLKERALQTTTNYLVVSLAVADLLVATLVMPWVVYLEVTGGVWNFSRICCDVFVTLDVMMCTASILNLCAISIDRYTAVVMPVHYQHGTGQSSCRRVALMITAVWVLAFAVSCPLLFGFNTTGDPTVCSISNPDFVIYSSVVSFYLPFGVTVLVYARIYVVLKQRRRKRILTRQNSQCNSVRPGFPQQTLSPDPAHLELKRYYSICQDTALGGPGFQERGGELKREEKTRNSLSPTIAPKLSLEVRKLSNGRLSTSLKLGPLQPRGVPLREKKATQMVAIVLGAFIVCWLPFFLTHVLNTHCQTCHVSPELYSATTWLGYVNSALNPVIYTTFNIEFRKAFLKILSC
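Agonist-mode cell screen: cells plated at 1500/well and incubated overnight at 37 °C, then exposed to library compounds for 90 min at 37 °C. Detection reagent was added for 30–60 min at room temperature, and luminescence was read.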
TGFb inhibitor: blocks TGF-b signaling | HepG2 CAGA-GFP TGF-b/SMAD3 reporter, GFP fluorescence, 18 h; TGF-beta stimulated, 500 pg/mL final | Potency, µM (series often up to 46.1 µM), for the others: at the top dose activity, negative = inhibition, usual class: inhibitors | 1.2% of 410,000 active; further: potency means the concentration at half of the fitted maximal effect; on the % scale 0 is the no-effect control and ±100 the full control effect; nearly all actives have a fitted effect of over 65% in size
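Using HEPG2 CAGA-GFP reporter cells at 1000 cells/well, we pinned test compounds, stimulated with recombinant TGF-beta (500 pg/mL final) and measured total well GFP after 18 h.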
HepG2 viability: kills HepG2 cells in TGF-b inhibitor counter-screen; HepG2 CAGA-GFP viability, ATP luminescence, 18 h; Potency, µM (titrated, usually from 46.1 µM), for the others: at the top dose activity change, negative = cytotoxicity, usual class: cytotoxic; 0.76% of 410,000 active; further: potency means the concentration at half of the fitted maximal effect
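CellTiter-Glo luminescence gave cytotoxicity after 18 hours at 37 degrees C. The cells were HepG2 CAGA-GFP in 1% FBS DMEM, stimulated with 500 pg/mL TGF-beta after compound addition. %Activity was normalised to no-cell wells (complete cell-killing) and DMSO (no toxicity), and curves were fitted and classified.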
DRD3 antagonist: antagonists of human D3 dopamine receptor; P35462; D3R cells, DiscoveRx beta-arrestin luminescence, antagonist mode; hits give low values; max response, negative = inhibition, %; 2.5% of 360,000 active; AID 652054; in the data active means max response below about -50%; inconclusive means no clear call, values can overlap the other calls; further: on the % scale 0 is the no-effect control and ±100 the full control effect
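Cells plated overnight at 1500 cells/well, then exposed to library compounds with dopamine controls for 90 minutes at 37 degrees C. DiscoveRx reagent added for 30–60 minutes at room temperature; luminescence read, quantitative HTS format.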
* = called active by the depositor; i = inactive; u = inconclusive; x = not tested or not shown; ! = a repeat was not active. Unless noted, the call rests on the fitted dose curve; in most records, active means well fitted curve in the direction sought with a large enough effect; inconclusive means small, poorly fitted or top-dose-only effect, or another doubt; inactive means no such curve, though single readings can be large; an effect the other way counts as inactive or inconclusive.

SMILES	ATXN viability	ATXN2 expr inh	DRD3 agonist	TGFb inhibitor	HepG2 viability	DRD3 antagonist
COc1ccc(N2CCN(C(=O)c3c(C)oc4ncnc(N5CCCCC5)c34)CC2)cc1	i	-10.9%	-15.1	u	-12.5%	x
COc1ccc(N2C(=O)CC(Sc3nnnn3-c3ccc(F)cc3)C2=O)cc1 (configuration not stated)	u	-28.3%	-7.0	u	-105.7%	-59.9*
c1ccc(-c2oc3ncnc(NCCCN4CCOCC4)c3c2-c2ccccc2)cc1	i	u	-1.6	0.4%	-70.3%	-64.8*
CC(=O)c1ccc(OC2(C)CCN(Cc3ccc(C)cc3)C2)cc1 (configuration not stated)	i	-8.5%	-10.9	-7.8%	-16.9%	-101.9*
COc1ccc(-c2cc(C(F)(F)F)nc(SCCC(=O)Nc3ccc(OC)c(OC)c3)n2)cc1	i	-8.0%	-8.5	0.0%	-50.4%	x
COc1ccc(CNC(=O)Cc2csc3nc(-c4ccc(C)cc4)cn23)cc1	u	14.8%	6.8	-2.7%	-20.8%	x
CCOC(=O)C1=C(C2=CCCCC2)c2ccc(OC)cc2N(S(=O)(=O)C(F)(F)F)C1C(=O)OCC (configuration not stated)	u	u	-9.0	14.1µM*	-29.9%	-3.4
C#CCOCCOCCOCCNc1nc(N2CCN(C(=O)[C@H](C(C)C)n3cc(CCO)nn3)CC2)nc(N2CCN(C(=O)[C@H](Cc3ccc(O)cc3)n3cc(CCO)nn3)CC2)n1	i	3.3%	-20.5	0.2%	-10.3%	18.5
CC(C)C(=O)NCCn1ccc2ccccc21	i	3.7%	-3.1	4.3%	-11.7%	-53.3*
CC(=O)OCCCNc1cc(Sc2ccc(Cl)cc2)c2nonc2c1[N+](=O)[O-]	u	u	-18.3	u	-17.7%	-118.5*
C=C1CC(COc2cc(=O)oc3ccccc23)(c2ccccc2)OC1=O (configuration not stated)	x	u	-14.9	5.01µM*	6.31µM*	-114.0*
CCc1ccc(C(=O)Nc2nc3ccccc3[nH]2)cc1	i	5.01µM*	-2.0	-12.8%	-62.3%	-13.9
O=C(Nc1cccc(Nc2ncc(Br)c(NCCc3cnc[nH]3)n2)c1)N1CCCC1	x	19.3µM*	x	x	x	x
CCn1c(C(=O)N2CCC(C(=O)NCCc3ccc(C)cc3)CC2)cc2sccc21	x	x	-18.5	u	-32.9%	x
COc1ccc(CNCCC(c2ccccc2)c2ccc3c(c2)OCO3)cc1 (configuration not stated)	22.4µM*	25.1µM*!	-19.6	22.4µM*	-98.0%	-73.6*
Cc1ccc(Cc2c(C3CCCCC3)nc3ccc(C)cn23)cc1	12.6µM*	15.8µM*	4.5	u	-55.6%	53.9
O=C(O)[C@@H]1CCCNC1	i	x	x	x	x	x
CC(C)C[C@@H](C(=O)N[C@H](C(=O)OC1CCCC1)c1ccccc1)[C@H](O)C(=O)NO	x	21.7µM*	x	x	x	x
CC(O)(c1ccccc1)c1nc(-c2cccc(C(=O)O)c2)cs1 (configuration not stated)	i	50.7%	-7.5	1.2%	-11.8%	-10.3
CC1(Cc2ccccc2C#N)C(=O)Nc2ccc(OC(F)(F)F)cc21 (configuration not stated)	i	-9.5%	-1.8	-16.4%	-24.1%	0.0
CC(=O)NC(c1cccs1)c1cc([N+](=O)[O-])c2cccnc2c1O (configuration not stated)	u	12.6µM*	-5.7	u	-10.3%	u
Cc1cccc(/C=N/NC(=O)c2ccc(NC(=O)c3ccc(Cl)cc3)cc2)n1	i	-23.4%	-2.4	12.6µM*	-68.6%	u
COc1cccc(C(=O)O[C@H]2[C@H](Cc3ccccc3)NS(=O)(=O)[C@H]3C[C@@H]4C=C[C@]23O4)c1	i	8.0%	-4.1	-14.8%	-11.5%	-52.4*
CN(C)c1ccc(/C=C/c2nc(-c3ccccc3O)n(-c3ccccc3)n2)cc1	i	-11.5%	-2.8	6.6%	-21.7%	x
C=C[C@]1(C)C[C@@H](OC(=O)CSC(C)(C)CNC(=O)[C@H](N)C(C)C)[C@]2(C)[C@H](C)CC[C@]3(CCC(=O)[C@H]32)[C@@H](C)[C@@H]1O	x	x	-2.2	x	x	x
SMILES	ATXN viability	ATXN2 expr inh	DRD3 agonist	TGFb inhibitor	HepG2 viability	DRD3 antagonist
OC(CBr)C[n+]1cc(Br)cc2ccccc21 (configuration not stated)	x	x	x	-1.9%	-11.7%	x
COc1cc(/C=C(\C#N)C(=O)N2CCOCC2)ccc1OCc1ccccc1	i	41.7%	-3.9	-10.4%	-16.8%	-14.1
Cc1ccc(-n2ncc3c(Nc4ccc(Oc5ccccc5)cc4)ncnc32)c(C)c1	u	u	2.0	u	-38.1%	x
Oc1ccc(N=Nc2ccc3c(c2)OCCO3)c2ncccc12	x	x	-24.1	u	10.2%	-66.4*
Cc1cc(C(C)(C)C)c(O)c(C)c1CC1=NCCN1	i	-21.8%	-43.7	-29.3%	-0.9%	-98.4*
COc1cccc(NC(=O)CNC(=O)c2ccccc2)c1	i	33.8%	-4.6	11.9%	-0.1%	-21.4
OC(Cc1ccc2ccccc2n1)c1c(Cl)cccc1Cl (configuration not stated)	x	x	x	0.2%	-23.9%	x
CC(C)Cc1cc(CN2CCCC(CO)(Cc3cccc(Cl)c3)C2)[nH]n1 (configuration not stated)	u	u	-20.4	u	-58.6%	-67.0*
O=C(CC1C(=O)N(c2ccccc2)C(=O)N1CCC1=CCCCC1)Nc1ccc(F)cc1 (configuration not stated)	u	-22.2%	-5.2	11.2µM*	-39.0%	x
COc1ccc(/C=C/c2ccnc3ccccc23)c(OC)c1	x	x	x	u	-14.8%	x
CCN1CCC(N(Cc2ccc3c(c2)OCO3)C(=O)Nc2ccc(Br)c(C)c2)CC1	u	25.1µM*	-23.6	u	-94.5%	x
CC1CCN(CCCNS(=O)(=O)c2ccc3c(c2)CCN3C(=O)C2CC2)CC1	i	x	-2.3	13.7%	8.1%	-0.9
CC(NCC(O)COc1ccccc1)C1COc2ccccc2O1 (configuration not stated)	i	0.3%	-3.6	3.2%	-24.0%	-85.4*
N#C/C(=C\c1cccc([N+](=O)[O-])c1)C(=O)NCc1cccnc1	u	-6.2%	4.1	-6.2%	-8.2%	0.7
CC1CCN(CCOCCSc2ccc(Cl)cc2)CC1	u	x	-4.4	-13.6%	-11.5%	-109.5*
COc1cc(CN(C)CC2CCCN(CCc3ccccc3F)C2)cc(Cl)c1OC (configuration not stated)	17.8µM*	u	-12.9	-17.8%	-45.8%	-27.7
CC(=O)/C(=N\Nc1ccccc1)Sc1nnc(-c2ccccc2)n1-c1ccccc1	i	-5.1%	-5.8	4.7%	1.4%	-97.4*
Oc1cc2cc(-c3csc(-c4ccc(F)cc4)n3)ccc2[nH]1	x	x	x	-16.0%	-45.8%	x
